Bioassay records: PubChem BioAssay, several laboratories
APOBEC3A inh – APOBEC3A ssDNA deaminase inhibitors, primary screen, selectivity assay for APOBEC3G inhibitor project, biochemical, FAM/TAMRA oligo cleavage fluorescence; recombinant A3A, FAM/TAMRA ssDNA deamination fluorescence; 0.41% of 330,000 active; inhibition, % at 20 µM; DNA dC->dU-editing enzyme APOBEC-3A (Homo sapiens), P31941;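 active means at least 40% inhibition at 20 µM here, with at most 30% in a related deaminase screen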
PHOSPHO1 inh – PubChem AID 1565 | inhibition, % at 13.3 µM | recombinant PHOSPHO1, absorbance phosphatase assay | 1.1% of 290,000 active | Phosphoethanolamine/phosphocholine phosphatase (Homo sapiens), Q8TCT1; in the data active means inhibition above about 60%
Wnt bcat act – Wnt/beta-catenin pathway activators, primary screen, cell-based, plate reader, single point. Wnt/beta-catenin reporter cell assay, activator. activation, % at 9.35 µM. 1.2% of 300,000 active; in the data active means activation above about 30%, passing the limit was not always enough
MITF TRPM1 HTS – activators of MITF-driven TRPM1 promoter reporter, primary screen, cell-based, SK-MEL-5, luciferase, single point; SK-MEL-5 TRPM1-promoter luciferase, 24 h; % of positive control, neutral wells = 0; activation, % at 12.5 µM; 0.75% of 300,000 active; AID 588334, 2011;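 active means mean activation of at least 80% with every replicate also reaching 80%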
esBAF inh – Bmi1 luciferase reporter increase in mESCs, primary screen, esBAF inhibitor project, mouse ES cells, Bmi1 luciferase knock-in, single point | reporter increase, % at 12.5 µM | AID 602393, 2012 | 2% of 350,000 active | 24 h; 100% = twice the neutral-well signal; in the data active means activation above about 40%;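 further: a rise in the Bmi1 reporter signal indicates esBAF inhibition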
APOBEC3G inh – APOBEC3G DNA deaminase inhibitors, primary screen, biochemical, fluorescence, single-stranded DNA substrate, uHTS. AID 493012, 2011. DNA dC->dU-editing enzyme APOBEC-3G (Homo sapiens), Q9HC16. recombinant A3G, ssDNA deamination FAM/TAMRA fluorescence. inhibition, % at 20 µM. 0.28% of 330,000 active;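 active means inhibition of at least 40% at 20 µM, with no more than 30% in the related APOBEC3A deaminase screen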
Target sequence (Q9HC16 whole entry, looked up): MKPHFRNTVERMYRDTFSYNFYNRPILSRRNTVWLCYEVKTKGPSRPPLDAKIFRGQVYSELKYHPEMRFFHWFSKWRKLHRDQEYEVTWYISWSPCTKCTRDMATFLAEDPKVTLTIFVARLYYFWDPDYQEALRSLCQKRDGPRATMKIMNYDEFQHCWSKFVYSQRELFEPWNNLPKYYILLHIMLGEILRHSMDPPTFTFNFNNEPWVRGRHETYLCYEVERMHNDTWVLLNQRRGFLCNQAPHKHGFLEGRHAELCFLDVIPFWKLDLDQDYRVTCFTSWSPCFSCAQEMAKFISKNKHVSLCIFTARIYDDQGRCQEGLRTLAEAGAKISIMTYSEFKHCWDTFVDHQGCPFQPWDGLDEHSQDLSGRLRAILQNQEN
APOBEC3G confirm – APOBEC3G deaminase inhibitor retest, confirmation, biochemical, fluorescence, single-stranded DNA substrate, single concentration | 72% of 890 active | inhibition, % at 20 µM | shares compounds with APOBEC3G inh | recombinant A3G ssDNA deaminase, UDG/FAM-TAMRA fluorescence;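 active means inhibition reaching a set limit in any replicate at 20 µM, the limit being 80% of the first screen's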
UDG A3G counter – E. coli UDG inhibitors, confirmation, counter-screen for APOBEC3G inhibitor project, biochemical, single concentration, fluorescence, FAM/TAMRA oligo. shares compounds with APOBEC3G inh. UDG counterscreen. inhibition, % at 20 µM. 710 tested, under 10 active;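 active means compounds giving 40% or more inhibition at 20 µM in any one of the three replicates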;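 further: inhibitors lower the FAM signal released by uracil excision and alkaline cleavage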
Target sequence (P12295 whole entry, looked up): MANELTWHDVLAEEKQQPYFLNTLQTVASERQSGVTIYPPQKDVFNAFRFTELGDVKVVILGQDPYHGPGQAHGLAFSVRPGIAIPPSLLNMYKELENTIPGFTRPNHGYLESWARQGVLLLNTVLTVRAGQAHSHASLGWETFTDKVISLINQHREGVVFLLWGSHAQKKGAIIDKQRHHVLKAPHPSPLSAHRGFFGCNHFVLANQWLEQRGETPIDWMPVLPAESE
Hits are given with their value; . = inactive; / = no result shown. A selection: hits, their analogues and other compounds. The true share with any hit is near 3.6%.

SMILES	APOBEC3A inh	PHOSPHO1 inh	Wnt bcat act	MITF TRPM1 HTS	esBAF inh	APOBEC3G inh	APOBEC3G confirm	UDG A3G counter
COc1ccc(/C=C/C(=O)NNc2c(F)c(F)cc(F)c2F)cc1OC	.	.	/	.	/	60	.	.
S=c1cnc2ccccc2[nH]1	.	.	.	.	/	62.0	84.1	.
CCCCOC(=O)c1ccc(OC(=O)c2cccnc2)cc1	.	.	/	.	.	.	/	/
O=c1c2ccccc2cnn1Cc1n[nH]c(=S)n1-c1ccc(Cl)cc1	.	.	.	.	/	42	77	.
Cc1ccccc1/C=N/n1c(-c2ccccn2)n[nH]c1=S	.	.	.	.	.	72	98	.
CCC1(c2ccc(Cl)cc2)NC(=S)N(c2ccccc2)N1 (stereo not drawn)	.	.	.	.	.	.	/	/
COCC(=O)Oc1c(S(=O)(=O)c2ccccc2)c(C)nn1C(C)(C)C	.	.	.	.	.	93	.	/
S=c1[nH]nc(-c2ccccn2)n1/N=C/c1c(Cl)cccc1Cl	.	.	.	.	/	71	93	.
O=C(C[C@@H]1C=C[C@H](NC(=O)CC2CC2)[C@@H](CO)O1)NCC(F)(F)F	/	/	/	/	.	/	/	/
CC(C)(CS(=O)(=O)[O-])NC(=O)CC[N+](C)(C)CCO	.	.	/	.	/	88	94	/
CCOC(=O)c1[nH]cc(-c2ccccc2)c1N1CCOCC1	.	80	.	.	/	62	41	.
COC(=O)CSc1nc(N)c2c3c(sc2n1)C(c1ccccc1)SC(c1ccccc1)C3 (stereo not drawn)	.	.	/	.	/	43	.	.
Cc1nc(SCc2ccc(O)c([N+](=O)[O-])c2)c([N+](=O)[O-])[nH]1	.	.	.	.	.	63	58	.
Cc1nn(C(=O)N2CCOCC2)c(C)c1C	.	.	.	.	/	62	.	/
COCCCNC(=S)NCCc1ccc(F)cc1	.	.	.	.	.	.	/	/
N/C(=N\OC(=O)c1ccc(Br)cc1)c1ccccc1	.	.	/	.	.	.	/	/
C[C@H](CO)N1C[C@H](C)[C@H](CN(C)Cc2ccncc2)OCCCC[C@H](C)Oc2ccc(NS(=O)(=O)c3ccc(F)cc3)cc2C1=O	/	/	/	/	.	/	/	/
C1CN(c2nc3nonc3nc2N2CCOCC2)CCO1	.	.	/	/	/	.	/	/
COc1ccccc1NS(=O)(=O)c1cccc(NC(=O)c2ccc3ccccc3n2)c1	.	.	.	.	.	.	/	/
Cc1ccc(S(=O)(=O)N(C)C[C@@H]2Oc3ncc(C#CC4(O)CCCC4)cc3C(=O)N([C@@H](C)CO)C[C@H]2C)cc1	/	/	/	/	.	/	/	/
COc1ccc(Nc2ncnc3nc[nH]c23)cc1OC	.	.	/	.	.	.	/	/
N#C[C@@H]1[C@H](c2ccc(C#Cc3cccc(F)c3)cc2)[C@@H](CO)N1C(=O)C1CCC1	/	/	/	/	.	/	/	/
Cc1nc2scc(-c3ccccc3)c2c(=O)n1N=C1C=CC(=O)C=C1	.	.	.	/	/	65	93	.
Cc1cc(C(=O)CSc2nc3ccccc3c(=O)n2C)c(C)n1Cc1ccc2c(c1)OCO2	.	.	.	.	.	.	/	/
CC(C)NC(=O)Nc1ccc2c(c1)C(=O)N([C@@H](C)CO)C[C@@H](C)[C@@H](CN(C)Cc1ccc(C(F)(F)F)cc1)OCCCC[C@@H](C)O2	/	/	/	/	.	/	/	/
SMILES	APOBEC3A inh	PHOSPHO1 inh	Wnt bcat act	MITF TRPM1 HTS	esBAF inh	APOBEC3G inh	APOBEC3G confirm	UDG A3G counter
Cc1noc(C)c1S(=O)(=O)Nc1ccc2c(c1)C(=O)N([C@H](C)CO)C[C@@H](C)[C@@H](CN(C)C)OCCCC[C@H](C)O2	/	/	/	/	.	/	/	/
O=C(Nc1cc(S(=O)(=O)Nc2ccc(Cl)cc2)ccc1O)c1ccc(S(=O)(=O)N2CCCCCC2)cc1	.	.	.	.	.	53	44	.
Cc1cc(C)nc(SSc2nc(C)cc(C)n2)n1	.	.	.	/	.	57	83	.
N#C/C(=C\c1cccnc1)c1nc2c(s1)CCCC2	.	.	.	.	/	.	/	/
COCCCNC(=S)N(CCCO)Cc1cc2cc3c(cc2[nH]c1=O)OCO3	.	.	.	/	.	48	.	.
Cc1nc2[nH]c(=S)[nH]c2cc1Br	.	101.1	.	.	.	47.1	82.5	.
O=S(=O)(Nc1ccccc1F)c1cccc(NC(=S)NCCN2CCOCC2)c1	.	/	.	.	.	71.0	80.4	.
CC(C)NC(=O)N(C)C[C@@H]1OCCCC[C@H](C)Oc2ccc(NS(=O)(=O)c3ccc(Cl)cc3)cc2C(=O)N([C@H](C)CO)C[C@H]1C	/	/	/	/	.	/	/	/
O=C(/C=C/c1ccccc1)Nc1cccc(S(=O)(=O)Nc2ccccc2F)c1	.	.	.	.	.	71.0	60.0	.
CC1(C)Cc2c(C#N)c(SCC(=O)O)nc(N3CCOCC3)c2CO1	.	/	.	.	.	61	.	.
C[C@@H]1CN([C@@H](C)CO)C(=O)c2cc(-c3ccncc3)cnc2O[C@H]1CN(C)C	/	/	/	/	.	/	/	/
Cc1cc(-c2nsc(=O)o2)c(S(C)(=O)=O)s1	.	69.2	/	/	.	65.8	69.2	/
CC[n+]1c(/C=C/c2ccc(N(C)C)cc2)ccc2ccccc21	/	.	/	.	/	/	/	/
CCC(=O)N1[C@H](CO)[C@@H](c2ccc(-c3cccc(F)c3)cc2)[C@@H]1CN(C)C(C)=O	/	/	/	/	.	/	/	/
S=c1[nH]nc(-c2ccco2)n1Cc1ccccc1	.	79	.	.	.	51	73	.
CC[n+]1c(/C=C2\C=C(C)CC(C)(C)C2)sc2ccccc21	.	100	/	.	.	50	57	/
N#CCCn1ccc(NC(=O)c2ccc(Cl)cc2)n1	.	.	.	.	.	.	/	/
O=c1c2c3c(sc2ncn1/N=C/c1ccc([N+](=O)[O-])o1)CCCC3	.	.	/	.	.	.	/	/
CCOC(=O)c1c(N)n[nH]c1-c1ccc(OC)cc1	.	.	/	.	.	.	/	/
Cc1ccc(-n2c(N)c(C(N)=O)sc2=S)cc1	.	93	/	.	/	58	58	.
Cc1csc(Nc2cccc3ccccc23)n1	.	.	.	.	/	.	/	/
c1ccc(CCc2nn3c(Cn4cnc5ccccc54)nnc3s2)cc1	.	69	.	.	/	49	21	.
